Screening results deposited in PubChem by National Center for Advancing Translational Sciences (NCATS).
In the library only some 2.4% were active in any assay of this set; here they are far more common.
POLK inh: blocks human DNA polymerase kappa activity; Q9UBT6; AID 588579; 0.53% of 400,000 active; purified Pol kappa, fluorescent DNA synthesis assay, 10 min; Potency, µM (top dose mostly 107 µM), actives largely listed as inhibitors
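Here, compound and 10 nM enzyme are combined for 15 min at room temperature; adding 50 nM substrate (final) starts DNA synthesis, tracked by fluorescence at 0 and 10 min against buffer-only wells.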
POLB inh: blocks human DNA polymerase beta activity; P06746; Pol beta primer extension/strand displacement, fluorescence kinetic; Potency, µM (top dose mostly 114 µM), usual class: inhibitors; 1.3% of 340,000 active
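Pol beta (10 nM) was preincubated with compound for 15 min at room temperature. The reaction was then started with 50 nM substrate and read immediately and after a further 10 min at room temperature.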
WRN inhibitor: blocks human WRN helicase; Q14191; WRN helicase unwinding, fluorescent forked duplex, kinetic; 0.46% of 360,000 active; Potency, µM (highest dose often 114 µM), usual class: inhibitors; note: nearly all actives have a fitted effect of over 55% in size
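Enzyme (20 nM final) and test compound sit together 15 min at room temperature before substrate addition. Substrate is a single-forked duplex oligonucleotide (100 nM) labelled with fluorophore and quencher, with 2 mM ATP; helicase unwinding raises red fluorescence, read kinetically.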
FEN1 inh-1: human FEN1 inhibition. P39748. Recombinant FEN1 flap cleavage, fluorescence, 15 min. Potency, µM (doses to about 114 µM), usual class: inhibitors. 0.35% of 390,000 active; note: nearly all actives have a fitted effect of over 65% in size
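With each library titrated from low to high concentration, compounds met 10 nM FEN1 for 15 min at room temperature before 50 nM substrate was added; readings at 0 and 15 min fed four-parameter Hill curve fits.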
Pol eta inh-1: blocks human DNA polymerase eta activity. recombinant Pol eta, fluorescent DNA replication assay. Potency, µM (doses to about 114 µM), hits mostly inhibitors. 1.2% of 390,000 active. AID 588591
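Fluorescent replication assay: 50 nM final substrate added after a 15 min room-temperature compound preincubation with 10 nM enzyme. Signal taken at 0 min and again at 10 min.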
Pol iota inh: DNA polymerase iota (human) inhibition; Pol iota fluorescent replication assay, 10 min; Potency, µM (top dose mostly 115 µM), usual class: inhibitors; 1% of 390,000 active; AID 588590
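Pol iota at 10 nM preincubated 15 min with compounds at room temperature; reaction started with fluorescent substrate, 50 nM final. Fluorescence read kinetically at 0 and 10 min; buffer-only wells as negative control.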
PGK validate: validation of Trypanosoma brucei phosphoglycerate kinase inhibitors | shares compounds with POLK inh | Potency, µM (titrated, usually from 57.5 µM), most hits filed as inhibitors | TbPGK coupled GAPDH assay, Kinase-Glo luminescence | 79% of 500 active | AID 686980; note: nearly all actives have a fitted effect of over 65% in size
Target sequence (P07378 whole entry, looked up): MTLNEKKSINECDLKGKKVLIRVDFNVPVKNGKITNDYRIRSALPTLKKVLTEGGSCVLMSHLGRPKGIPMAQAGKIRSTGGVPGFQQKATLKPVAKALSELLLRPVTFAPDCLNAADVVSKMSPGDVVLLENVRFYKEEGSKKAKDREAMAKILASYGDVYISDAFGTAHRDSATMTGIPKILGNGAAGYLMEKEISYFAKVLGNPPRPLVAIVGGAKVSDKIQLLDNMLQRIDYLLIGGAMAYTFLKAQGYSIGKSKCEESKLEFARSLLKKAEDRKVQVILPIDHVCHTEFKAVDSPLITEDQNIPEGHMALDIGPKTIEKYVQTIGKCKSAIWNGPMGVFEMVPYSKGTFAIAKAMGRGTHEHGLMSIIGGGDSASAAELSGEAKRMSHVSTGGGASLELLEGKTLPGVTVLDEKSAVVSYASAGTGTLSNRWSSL
Pol iota confirm: Inhibitors of human DNA polymerase iota, confirmation | 77% of 1,500 active | shares compounds with POLK inh | AID 720496 | Potency, µM, usual class: inhibitors | Pol iota primer extension, TAMRA/BHQ fluorescence
Pol eta inh-2: Pol eta (human) inhibition, cherry-pick confirmation; Potency, µM, actives largely listed as inhibitors; AID 720502; 64% of 2,600 active; Pol eta primer extension, TAMRA/BHQ fluorescence, 10 min; shares compounds with Pol eta inh-1
FEN1 inh-2: FEN1 inhibition, cherry-pick retest | 79% of 880 active | Potency, µM, usual class: inhibitors | FEN1 flap cleavage, TAMRA/BHQ2 fluorogenic DNA substrate | shares compounds with FEN1 inh-1; note: nearly all actives have a fitted effect of over 60% in size
Of the large screens only hits and unclear results are named; the others gave an inactive call (follow-up assays come after a bar, where shown). Calls come from the whole dose curve; as a rule, active = well fitted curve in the direction sought with a large enough effect; inconclusive = small, poorly fitted or top-dose-only effect, or another doubt; inactive = no such curve, though single readings can be large; an effect the other way counts as inactive or inconclusive.

C[C@@H]1O[C@@H](Oc2c(-c3cc(O)c(O)c(O)c3)oc3cc(O)cc(O)c3c2=O)[C@H](O)[C@H](O)[C@H]1O	POLK inh 1.7µM, POLB inh inconclusive, FEN1 inh-1 2.2µM, Pol eta inh-1 inconclusive, Pol iota inh 50µM | Pol iota confirm inconclusive | FEN1 inh-2 3
CC(C)N1CCc2c(sc(NC(=O)C3CC3)c2-c2nc3ccccc3s2)C1	none (no result: POLK inh, POLB inh, WRN inhibitor, FEN1 inh-1, Pol eta inh-1, Pol iota inh) | Pol iota confirm 42 | FEN1 inh-2 15
O=S(=O)(NCCc1ccc(F)cc1)c1cc(C(F)(F)F)ccc1Br	none (no result: POLB inh)
O=C(CN1C(=O)N/C(=C\c2cccn2-c2cccc(C(=O)O)c2)C1=O)Nc1ccc(Cl)cc1	none (no result: POLK inh, POLB inh, WRN inhibitor, FEN1 inh-1, Pol eta inh-1, Pol iota inh) | Pol iota confirm 60 | Pol eta inh-2 inconclusive | FEN1 inh-2 60
O=C(O)CCNc1ccc(NCCC(=O)O)c2c1C(=O)c1ccccc1C2=O	POLK inh 22µM, POLB inh 13µM, WRN inhibitor inconclusive, FEN1 inh-1 18µM, Pol eta inh-1 4.5µM, Pol iota inh 13µM | PGK validate 16µM | Pol iota confirm 19 | Pol eta inh-2 11 | FEN1 inh-2 38
Cc1ccc(C)c(Cn2nnc3c(=O)[nH]c(C4CCCN(C(=O)C5CCCCC5)C4)nc32)c1 (centres undefined)	none
O=C(N/N=C/c1cccnc1)c1cc(O)c(O)c(O)c1	POLK inh inconclusive, POLB inh inconclusive, WRN inhibitor inconclusive, FEN1 inh-1 4µM, Pol iota inh inconclusive | Pol iota confirm 24 | FEN1 inh-2 6
Cc1cccc2cc(C(c3nnnn3C(C)(C)C)N(Cc3ccco3)CC3CCCO3)c(=O)[nH]c12 (centres undefined)	POLK inh 45µM, POLB inh 32µM, WRN inhibitor 1.7µM, FEN1 inh-1 inconclusive, Pol eta inh-1 7.9µM, Pol iota inh 16µM | PGK validate 1.8µM | Pol iota confirm 17 | Pol eta inh-2 19 | FEN1 inh-2 27
CCCc1nn2c(-c3ccccc3)nnc2o1	none (no result: POLK inh, POLB inh, FEN1 inh-1, Pol iota inh)
O=C(Nc1ccc(S(=O)(=O)N2CCCCC2)cc1)c1ccc(=O)[nH]c1	Pol iota inh inconclusive (no result: POLB inh)
O=C(O)c1cc(O)c2c(c1)C(=O)c1cc(O)cc(O)c1C2=O	POLK inh 22µM, POLB inh 7.9µM, WRN inhibitor inconclusive, FEN1 inh-1 inconclusive, Pol eta inh-1 8.9µM, Pol iota inh inconclusive | Pol iota confirm 21 | Pol eta inh-2 6 | FEN1 inh-2 inconclusive
Nc1c(C(=O)O)cnc2c(-c3ccc(Cl)cc3)cnn12	WRN inhibitor inconclusive | PGK validate inconclusive
O=C(/C=C/c1ccco1)NC(=S)Nc1ccc(C(=O)O)cc1	POLK inh 25µM, POLB inh 11µM, WRN inhibitor inconclusive, FEN1 inh-1 40µM, Pol eta inh-1 7.1µM, Pol iota inh inconclusive | Pol iota confirm 9.5 | Pol eta inh-2 5.4 | FEN1 inh-2 30
N#Cc1c(N)n(-c2ccccc2N)c2nc3ccccc3nc12	FEN1 inh-1 inconclusive, Pol eta inh-1 inconclusive
O=C(NNC(=S)Nc1ccccc1)c1ccco1	none
O=C(CCN1C(=O)/C(=C\C=C\c2ccccc2)SC1=S)Nc1ccc(C(=O)O)cc1	POLK inh inconclusive, POLB inh 20µM, WRN inhibitor 56µM, Pol eta inh-1 28µM, Pol iota inh inconclusive | Pol iota confirm 27 | Pol eta inh-2 85 | FEN1 inh-2 inconclusive
O=C1NC(=O)/C(=C/c2ccc(-c3cccc([N+](=O)[O-])c3)o2)S1	WRN inhibitor 32µM, FEN1 inh-1 inconclusive, Pol eta inh-1 22µM, Pol iota inh inconclusive | PGK validate 18µM | Pol eta inh-2 inconclusive | FEN1 inh-2 inconclusive
COCCN=c1scc(-c2ccco2)n1/N=C/c1ccc(O)c(O)c1O	POLB inh 2.8µM, WRN inhibitor 28µM, FEN1 inh-1 35µM, Pol eta inh-1 4.5µM, Pol iota inh 2µM | Pol iota confirm 11 | Pol eta inh-2 9.5 | FEN1 inh-2 inconclusive
O=C(N/N=C/c1ccco1)C1CC1	none
O=C1C=CC(=O)N1c1ccccc1N1C(=O)C=CC1=O	POLK inh inconclusive, WRN inhibitor inconclusive, FEN1 inh-1 inconclusive, Pol eta inh-1 inconclusive, Pol iota inh 40µM (no result: POLB inh) | Pol iota confirm inconclusive | Pol eta inh-2 inconclusive | FEN1 inh-2 inconclusive
O=C1NN(c2ccc(Cl)cc2)C(=O)/C1=C\c1ccc(-c2cccc(C(=O)O)c2)o1	POLK inh 20µM, POLB inh 10µM, WRN inhibitor inconclusive, FEN1 inh-1 50µM, Pol eta inh-1 4.5µM, Pol iota inh 8.9µM | Pol iota confirm 21 | Pol eta inh-2 17 | FEN1 inh-2 67
O=C1CSc2nc3ccccc3n21	none
O=C(O)c1ccc(N2C(=O)c3cccc4c(C(=O)O)ccc(c34)C2=O)cc1	POLK inh 20µM, POLB inh 6.3µM, WRN inhibitor 50µM, FEN1 inh-1 50µM, Pol eta inh-1 3.5µM, Pol iota inh 8.9µM | PGK validate 16µM | Pol iota confirm 15 | Pol eta inh-2 3.4 | FEN1 inh-2 21
O=C(Nc1ccc(F)cc1F)C1CC(=O)N(Cc2ccccc2)C1 (centres undefined)	none (no result: POLB inh)
O=C(CN(Cc1ccccc1)C(=O)c1csnn1)NCc1ccc2c(c1)OCO2	none
CNC(=S)N/N=C/c1ccc(-c2cccc(C(=O)O)c2)o1	none
Cc1ccc(NC(=O)CC(=O)Nc2ccc(C)cc2C)c(C)c1	none
O=C(/C=C/c1ccco1)NCC(=O)N/N=C/c1ccc(Cl)cc1	none
COC(=O)c1ccc(NC(=O)c2ccc(NC(=O)c3ccco3)cc2)cc1	FEN1 inh-1 inconclusive, Pol eta inh-1 inconclusive, Pol iota inh inconclusive | Pol iota confirm inconclusive | FEN1 inh-2 inconclusive
CC(C)Nc1nc(NC(C)C)nc(Nn2cnnc2)n1	none
CCn1cc(C(=O)O)c(=O)c2cc(F)c(N/N=C/c3ccccc3)cc21	POLB inh inconclusive, FEN1 inh-1 inconclusive, Pol eta inh-1 2.5µM, Pol iota inh inconclusive | Pol iota confirm 84 | Pol eta inh-2 2.7 | FEN1 inh-2 38
